Reference: PubChem BioAssay (NCATS)
Results filed as inconclusive are left out. The source made the active and inactive calls. Calls come from the whole dose curve; as a rule, active = well fitted inhibition curve with a large enough effect; inconclusive = small, poorly fitted or top-dose-only effect; inactive = flat fitted curve, though single readings scatter.

Tests used:
CRL-7250 = normal cell line; test: Cytotoxic Profiling of Annotated Libraries Using Quantitative High-Throughput Screening (AID 1296008); conditions: Five cell lines viability, CellTiter-Glo ATP luminescence, 48-72 h; max response: hits give low values; note: potency is the fitted concentration of half-maximal effect
Procedure, shortened: (§1)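 Compounds were pin-transferred onto cells and incubated 48 or 72 hr at 37 degree Celsius, 95% humidity. CellTiter-Glo was added, plates sat 10 min at room temperature, then ATP-coupled luminescence was imaged as the viability read-out.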

HEK293 = test: as above; conditions: Five cell lines viability, CellTiter-Glo ATP luminescence, 48-72 h; max response: hits give low values
Procedure, shortened: as §1

HaCat [1] = test: as above; conditions: Five cell lines viability, CellTiter-Glo ATP luminescence, 48-72 h; max response: hits give low values
Procedure, shortened: as §1

KB-3-1 = test: as above; conditions: Five cell lines viability, CellTiter-Glo ATP luminescence, 48-72 h; max response: hits give low values
Procedure, shortened: as §1

NIH3T3 = test: as above; conditions: Five cell lines viability, CellTiter-Glo ATP luminescence, 48-72 h; max response: hits give low values
Procedure, shortened: as §1

HEK293T = test: qHTS assay to identify novel small-molecules to repurpose for Merkel cell carcinoma treatment (AID 1296009); conditions: MCC and control cell lines, CellTiter-Glo viability, 72 h; at 44.8 µM (top of the series) unless noted
Procedure, shortened: (§2)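 Luminescence from CellTiter-Glo, read 10 min after addition at room temperature, reported viability following a 72 hr, 37 degree celsius treatment with NPC or MIPE compounds in titration; values normalized to plate controls.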

MCC-13 = test: as above; conditions: MCC and control cell lines, CellTiter-Glo viability, 72 h; series mostly up to 46 µM
Procedure, shortened: as §2

MCC-26 = test: as above; conditions: MCC and control cell lines, CellTiter-Glo viability, 72 h; series mostly up to 46 µM
Procedure, shortened: as §2

MKL-1 = test: as above; conditions: MCC and control cell lines, CellTiter-Glo viability, 72 h; series mostly up to 46 µM
Procedure, shortened: as §2

HACAT [2] = test: as above; conditions: MCC and control cell lines, CellTiter-Glo viability, 72 h; at 44.8 µM (top of the series) unless noted
Procedure, shortened: as §2
% is set by controls: 0 for no effect and ±100 for the full control effect.
Note: nearly all actives have a fitted effect of over 60% in size.

CCOC(=O)c1ccc(O)cc1
inactive: max response (CRL-7250) -1.17% | outcome (HEK293) | max response (HaCat [1]) -1.41% | max response (KB-3-1) -4.79% | outcome (NIH3T3) | outcome (HEK293T) | Potency (MCC-13) | Potency (MCC-26) | Potency (MKL-1)

Nc1ncnc2c1ncn2[C@@H]1O[C@H](CO)[C@@H](O)[C@H]1O
inactive: outcome (CRL-7250) | max response (HEK293) 1.55% | outcome (HaCat [1]) | max response (KB-3-1) 15.4% | outcome (HACAT [2]) | Potency (MCC-13) | Potency (MCC-26) | Potency (MKL-1)

CCCCC/C(C=O)=C\c1ccccc1
inactive: max response (CRL-7250) -6.23% | outcome (HEK293) | max response (HaCat [1]) 1.14% | max response (KB-3-1) -6.5% | outcome (NIH3T3) | outcome (HEK293T) | Potency (MCC-13) | Potency (MCC-26) | Potency (MKL-1)

CC(O)COc1ccccc1 (stereo unspecified)
inactive: max response (CRL-7250) 2.21% | outcome (HEK293) | outcome (HaCat [1]) | max response (NIH3T3) -1.73% | outcome (HACAT [2]) | outcome (HEK293T) | Potency (MCC-13) | Potency (MCC-26) | Potency (MKL-1)

OC[C@H]1O[C@@H](O[C@@H]2[C@@H](CO)O[C@](O)(CO)[C@H]2O)[C@H](O)[C@@H](O)[C@H]1O
inactive: max response (CRL-7250) -1.41% | outcome (HEK293) | outcome (HaCat [1]) | max response (NIH3T3) 4.19% | outcome (HACAT [2]) | outcome (HEK293T) | Potency (MCC-13) | Potency (MCC-26) | Potency (MKL-1)

NC(N)=NCCC[C@H](N)C(=O)O
inactive: outcome (CRL-7250) | max response (HEK293) -4.96% | outcome (HaCat [1]) | outcome (NIH3T3) | outcome (HACAT [2]) inactive [at 4.96 µM] | activity change, negative = cytotoxicity (MCC-13) 10.7% [at 4.84 µM] | activity change, negative = cytotoxicity (MCC-26) 1.83% [at 4.84 µM] | activity change, negative = cytotoxicity (MKL-1) 12.8% [at 4.84 µM]

CC1(C)CO[C@@H](CC(=O)O)CN1
inactive: outcome (CRL-7250) | outcome (HEK293) | outcome (HaCat [1]) | max response (NIH3T3) -2.92% | outcome (HACAT [2]) | outcome (HEK293T) | Potency (MCC-13) | Potency (MCC-26) | Potency (MKL-1)

Cc1cc(N)c2ccccc2[n+]1CCCCCCCCCC[n+]1c(C)cc(N)c2ccccc21
inactive: max response (HaCat [1]) -1.45% | max response (NIH3T3) -20.7%
active: Potency (CRL-7250) 14.6 µM | Potency (HEK293) 1.3 µM

CO/N=C(\C(=O)N[C@@H]1C(=O)N2C(C(=O)O)=C(CSc3nc(=O)c(O)nn3C)CS[C@H]12)c1csc(N)n1
inactive: max response (CRL-7250) 1.86% | outcome (HEK293) | max response (HaCat [1]) -21.1% | outcome (NIH3T3) | outcome (HEK293T) | Potency (MCC-13) | Potency (MCC-26) | Potency (MKL-1)

CCN(CC)CCOC(=O)C1(C2CCCCC2)CCCCC1
inactive: outcome (CRL-7250) | max response (HEK293) -0.793% | outcome (HaCat [1]) | max response (NIH3T3) 1.01% | outcome (HACAT [2]) | Potency (MCC-13) | Potency (MCC-26) | Potency (MKL-1)

NC(=O)c1ncn([C@@H]2O[C@H](CO)[C@@H](O)[C@H]2O)c1N
inactive: max response (CRL-7250) -9.1% | max response (HEK293) -5.61% | max response (HaCat [1]) -15% | max response (NIH3T3) -10.7% | Potency (MCC-13) | Potency (MCC-26) | Potency (MKL-1)

CN(C)CCCN1c2ccccc2CCc2ccccc21
inactive: max response (CRL-7250) 0.991% | max response (HaCat [1]) -28.4% | max response (NIH3T3) -1.95% | Potency (MCC-13) | Potency (MCC-26) | Potency (MKL-1)
active: Potency (HEK293) 13.3 µM

N[C@H](C(=O)O)c1ccc(O)cc1
inactive: max response (CRL-7250) 3.21% | outcome (HEK293) | outcome (HaCat [1]) | max response (NIH3T3) -1.62% | outcome (HACAT [2]) inactive [at 17.4 µM] | outcome (HEK293T) inactive [at 17.4 µM] | Potency (MCC-13) | Potency (MCC-26) | Potency (MKL-1)

NC(CSCC(=O)O)C(=O)O (stereo unspecified)
inactive: outcome (CRL-7250) | outcome (HEK293) | outcome (HaCat [1]) | outcome (NIH3T3) | outcome (HACAT [2]) | outcome (HEK293T) | Potency (MCC-13) | Potency (MCC-26) | Potency (MKL-1)

CC1=C(CC(=O)O)c2cc(F)ccc2/C1=C\c1ccc(S(C)(=O)=O)cc1
inactive: max response (CRL-7250) -16.5% | max response (HEK293) -17.6% | max response (HaCat [1]) -12.4% | max response (KB-3-1) -9.19% | max response (NIH3T3) -5.99% | Potency (MCC-13) | Potency (MCC-26) | Potency (MKL-1)
